{"source": "PubChem BioAssay (NCI)", "note": "The panel holds about 79,000 compounds, 15% with a hit somewhere; the sample as a whole holds those more often. A number with no mark means an inactive call. The source made the active and inactive calls. Rule as the data show it: active = growth inhibition above about 70%; inactive = the rest."}
{"experiment": "NCI Yeast Anticancer Drug Screen. Data for the bub3 strain (AID 167)", "conditions": "S. cerevisiae bub3 mutant strain, at 50.0 µM, active compounds read high", "method_in_brief": "(§1)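 Whole-cell yeast assay. The mutant strain was incubated with compounds, and growth inhibition was determined by comparison with vehicle-treated cells.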"}
{"smiles": "CCOP(=O)(OCC)C(Cc1ccccc1)N=C(c1ccccc1)c1ccccc1", "note": "(stereo not drawn)", "growth inhibition": "99% (active)"}
{"smiles": "CCc1ncnc2cc(OCC3CO3)c(OC)cc12", "note": "(stereo not drawn)", "growth inhibition": "17.9%"}
{"smiles": "CCOC(=O)[C@H]1Nc2ccccc2C2c3ccccc3CC21", "note": "(stereo partly drawn)", "growth inhibition": "90.5% (active)"}
{"smiles": "O=CNc1ccc2c(c1)C(=O)c1ccccc1-2", "growth inhibition": "62.9%"}
{"smiles": "CCOc1ccc2c(c1)c(CC(=O)O)cn2C", "growth inhibition": "79.8% (active)"}
{"smiles": "OC1CSCCCSCCSCCCSC1", "growth inhibition": "69.2%"}
{"smiles": "N#Cc1c(N)[nH]c2ccc(Sc3ccccc3)cc12", "growth inhibition": "52.4%"}
{"smiles": "Cc1ccc(-c2ccc(Nc3c4ccccc4nc4ccccc34)cc2)cn1", "growth inhibition": "25.5%"}
{"smiles": "c1ccc2c(c1)NC(NC1Nc3ccccc3N1)N2", "growth inhibition": "10.8%"}
{"smiles": "OC(COc1cccc2ccccc12)CN1CCOCC1", "note": "(stereo not drawn)", "growth inhibition": "49.1%"}
{"smiles": "CCC/C(Cl)=N\\OC(=O)Nc1ccc(Br)cc1", "growth inhibition": "87.6% (active)"}
{"smiles": "COc1ccc(/C=C2\\SC(=S)N(/C=C/c3nc4ccccc4[nH]c3=O)C2=O)cc1OC", "growth inhibition": "70.3% (active)"}
{"smiles": "O=C(NNc1ccnc2cc(Cl)ccc12)/C(=C\\c1ccccc1Cl)NC(=O)c1ccccc1", "growth inhibition": "85.8% (active)"}
{"smiles": "CSC1=NNC(SC)=NN1", "growth inhibition": "68.8%"}
{"smiles": "Cc1c(C2=C(Br)C(=O)N(C)C2=O)c(=O)n(C)c(=O)n1C", "growth inhibition": "28.1%"}
{"smiles": "NCCNc1ccc(NCCN)c2c1C(=O)c1c(O)ccc(O)c1C2=O", "growth inhibition": "60%"}
{"smiles": "Cn1c(=O)c(-c2ccccc2)c(N=[N+]=[N-])c2ccccc21", "growth inhibition": "86.5% (active)"}
{"smiles": "CCCCCCCCCCCCCCCCCCOCC(O)COP(=O)(O)OCC1OC(n2cc(F)c(=O)[nH]c2=O)CC1O", "note": "(stereo not drawn)", "growth inhibition": "82.3% (active)"}
{"smiles": "CCS(=O)(=O)c1ccc(/C=C/C=N/NC(=S)NCC(C)C)cc1", "growth inhibition": "39.1%"}
{"smiles": "CCC(=O)Oc1c(Cl)cc(Cl)c2ccccc12", "growth inhibition": "12.1%"}
{"smiles": "COc1cc2c3c(cccc3c1)C(=O)N(CCN(C)C)C2=O", "growth inhibition": "-34%"}
{"smiles": "CN(C)c1ccc(C(C#N)=C(C#N)C#N)cc1", "growth inhibition": "83.4% (active)"}
{"smiles": "O=C(CCCN1CCC2(CC1)CC(=O)N(N1CCCCCC1)C2=O)c1ccc(F)cc1", "growth inhibition": "73.3% (active)"}
{"smiles": "O=C1C2C(C(=O)N1c1ccc(OCc3ccccc3)cc1)C1c3ccccc3C2C2CCCCN21", "note": "(stereo not drawn)", "growth inhibition": "83.3% (active)"}
{"smiles": "CCN(CC)CCC(=O)c1ccc(Oc2ccc(F)cc2)cc1", "growth inhibition": "69.6%"}
{"smiles": "O=Nc1c(NO)ccc2nn(-c3ccccc3)nc12", "growth inhibition": "90.4% (active)"}
{"smiles": "CC(=O)SCCC[Si](C)(C)CCCSC(C)=O", "growth inhibition": "65.7%"}
{"smiles": "O=C(O)C1CCCCC1c1c2ccc(=O)c(O)c-2oc2c(O)c(O)ccc12", "note": "(stereo not drawn)", "growth inhibition": "87.2% (active)"}
{"smiles": "Cc1ccc(NN(NC(=O)OC(C)C)C(=O)OC(C)C)cc1", "growth inhibition": "2.1%"}
{"smiles": "O=C1c2ccccc2C(=O)c2cc(CBr)ccc21", "growth inhibition": "86.2% (active)"}
{"smiles": "Cc1c(C(Cc2ccccc2N(C)C(=O)/C=C\\C(=O)O)c2c[nH]c3ccccc23)c2ccccc2n1C", "note": "(stereo not drawn)", "growth inhibition": "85.5% (active)"}
{"smiles": "CC(C)/C(Cl)=N\\OC(=O)Nc1ccc(F)cc1", "growth inhibition": "73.8% (active)"}
{"smiles": "O=C1OC(=O)C2CCCC3CCCC1C32", "note": "(stereo not drawn)", "growth inhibition": "71.5% (active)"}
{"smiles": "CCOC(=O)C(NC(=O)c1ccccc1)(N1CCN(c2cc3c(cc2F)c(=O)c(C(=O)O)cn3C2CC2)CC1)C(F)(F)F", "note": "(stereo not drawn)", "growth inhibition": "-16.1%"}
{"smiles": "COc1ccc(NC(=S)N/N=C(\\c2ccccc2)c2ccccn2)cc1", "growth inhibition": "83.9% (active)"}
{"smiles": "C=CCC1=C(C)C(OC(=O)/C=C/c2ccccc2)CC1=O", "note": "(stereo not drawn)", "growth inhibition": "40.6%"}
{"smiles": "NNc1c(F)c(F)cc(F)c1F", "growth inhibition": "84.6% (active)"}
{"smiles": "COP(=O)(OC)/C(=C\\C1=CN(C(c2ccccc2)(c2ccccc2)c2ccccc2)CN1)NC=O", "growth inhibition": "96.2% (active)"}
{"smiles": "COC(=O)c1cc(-c2ccc(C)cc2)[nH]c(=O)c1C#N", "growth inhibition": "52.6%"}
{"experiment": "NCI Yeast Anticancer Drug Screen. Data for the bub3 strain (AID 167)", "conditions": "S. cerevisiae bub3 mutant strain, at 100.0 µM, active compounds read high", "method_in_brief": "as §1"}
{"smiles": "CCOP(=O)(OCC)C(Cc1ccccc1)N=C(c1ccccc1)c1ccccc1", "note": "(stereo not drawn)", "growth inhibition": "98% (active)"}
{"smiles": "CCc1ncnc2cc(OCC3CO3)c(OC)cc12", "note": "(stereo not drawn)", "growth inhibition": "43%"}
{"smiles": "CCOC(=O)[C@H]1Nc2ccccc2C2c3ccccc3CC21", "note": "(stereo partly drawn)", "growth inhibition": "81% (active)"}
{"smiles": "O=CNc1ccc2c(c1)C(=O)c1ccccc1-2", "growth inhibition": "87% (active)"}
{"smiles": "CCOc1ccc2c(c1)c(CC(=O)O)cn2C", "growth inhibition": "87% (active)"}
{"smiles": "OC1CSCCCSCCSCCCSC1", "growth inhibition": "68%"}
{"smiles": "N#Cc1c(N)[nH]c2ccc(Sc3ccccc3)cc12", "growth inhibition": "96% (active)"}
{"smiles": "Cc1ccc(-c2ccc(Nc3c4ccccc4nc4ccccc34)cc2)cn1", "growth inhibition": "36%"}
{"smiles": "c1ccc2c(c1)NC(NC1Nc3ccccc3N1)N2", "growth inhibition": "-10%"}
{"smiles": "OC(COc1cccc2ccccc12)CN1CCOCC1", "note": "(stereo not drawn)", "growth inhibition": "47%"}
{"smiles": "CCC/C(Cl)=N\\OC(=O)Nc1ccc(Br)cc1", "growth inhibition": "96% (active)"}
{"smiles": "COc1ccc(/C=C2\\SC(=S)N(/C=C/c3nc4ccccc4[nH]c3=O)C2=O)cc1OC", "growth inhibition": "85% (active)"}
{"smiles": "O=C(NNc1ccnc2cc(Cl)ccc12)/C(=C\\c1ccccc1Cl)NC(=O)c1ccccc1", "growth inhibition": "76% (active)"}
{"smiles": "CSC1=NNC(SC)=NN1", "growth inhibition": "99% (active)"}
{"smiles": "Cc1c(C2=C(Br)C(=O)N(C)C2=O)c(=O)n(C)c(=O)n1C", "growth inhibition": "91% (active)"}
{"smiles": "NCCNc1ccc(NCCN)c2c1C(=O)c1c(O)ccc(O)c1C2=O", "growth inhibition": "62%"}
{"smiles": "Cn1c(=O)c(-c2ccccc2)c(N=[N+]=[N-])c2ccccc21", "growth inhibition": "94% (active)"}
{"smiles": "CCCCCCCCCCCCCCCCCCOCC(O)COP(=O)(O)OCC1OC(n2cc(F)c(=O)[nH]c2=O)CC1O", "note": "(stereo not drawn)", "growth inhibition": "94% (active)"}
{"smiles": "CCS(=O)(=O)c1ccc(/C=C/C=N/NC(=S)NCC(C)C)cc1", "growth inhibition": "8%"}
{"smiles": "CCC(=O)Oc1c(Cl)cc(Cl)c2ccccc12", "growth inhibition": "3%"}
{"smiles": "COc1cc2c3c(cccc3c1)C(=O)N(CCN(C)C)C2=O", "growth inhibition": "-4%"}
{"smiles": "CN(C)c1ccc(C(C#N)=C(C#N)C#N)cc1", "growth inhibition": "31%"}
{"smiles": "O=C(CCCN1CCC2(CC1)CC(=O)N(N1CCCCCC1)C2=O)c1ccc(F)cc1", "growth inhibition": "66%"}
{"smiles": "O=C1C2C(C(=O)N1c1ccc(OCc3ccccc3)cc1)C1c3ccccc3C2C2CCCCN21", "note": "(stereo not drawn)", "growth inhibition": "88% (active)"}
{"smiles": "CCN(CC)CCC(=O)c1ccc(Oc2ccc(F)cc2)cc1", "growth inhibition": "97% (active)"}
{"smiles": "O=Nc1c(NO)ccc2nn(-c3ccccc3)nc12", "growth inhibition": "97% (active)"}
{"smiles": "CC(=O)SCCC[Si](C)(C)CCCSC(C)=O", "growth inhibition": "47%"}
{"smiles": "O=C(O)C1CCCCC1c1c2ccc(=O)c(O)c-2oc2c(O)c(O)ccc12", "note": "(stereo not drawn)", "growth inhibition": "86% (active)"}
{"smiles": "Cc1ccc(NN(NC(=O)OC(C)C)C(=O)OC(C)C)cc1", "growth inhibition": "17%"}
{"smiles": "O=C1c2ccccc2C(=O)c2cc(CBr)ccc21", "growth inhibition": "54%"}
{"smiles": "Cc1c(C(Cc2ccccc2N(C)C(=O)/C=C\\C(=O)O)c2c[nH]c3ccccc23)c2ccccc2n1C", "note": "(stereo not drawn)", "growth inhibition": "30%"}
{"smiles": "CC(C)/C(Cl)=N\\OC(=O)Nc1ccc(F)cc1", "growth inhibition": "99% (active)"}
{"smiles": "O=C1OC(=O)C2CCCC3CCCC1C32", "note": "(stereo not drawn)", "growth inhibition": "97% (active)"}
{"smiles": "CCOC(=O)C(NC(=O)c1ccccc1)(N1CCN(c2cc3c(cc2F)c(=O)c(C(=O)O)cn3C2CC2)CC1)C(F)(F)F", "note": "(stereo not drawn)", "growth inhibition": "3%"}
{"smiles": "COc1ccc(NC(=S)N/N=C(\\c2ccccc2)c2ccccn2)cc1", "growth inhibition": "66%"}
{"smiles": "C=CCC1=C(C)C(OC(=O)/C=C/c2ccccc2)CC1=O", "note": "(stereo not drawn)", "growth inhibition": "47%"}
{"smiles": "NNc1c(F)c(F)cc(F)c1F", "growth inhibition": "47%"}
{"smiles": "COP(=O)(OC)/C(=C\\C1=CN(C(c2ccccc2)(c2ccccc2)c2ccccc2)CN1)NC=O", "growth inhibition": "94% (active)"}
{"smiles": "COC(=O)c1cc(-c2ccc(C)cc2)[nH]c(=O)c1C#N", "growth inhibition": "-7%"}
